Laboratory results reported in publication PMC5540273 (PLoS ONE, 2017).

Assays:
Settings in all cases: concentration: 1 μM, replicates: in singlicate; n = 1
TESK1 = tested on: TESK1
TGFBR1 = tested on: TGFBR1
TGFBR2 = tested on: TGFBR2
TIE1 = tested on: TIE1
TIE2 = tested on: T1, TIE2
T1 construct: gene TEK

TLK1 = tested on: TLK1
TLK2 = tested on: TLK2
TNIK = tested on: TNIK
TNK1 = tested on: TNK1
TNK2 = tested on: TNK2
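Note: KINOMEscan kinase panel screen.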

Row | SMILES | %Inh (TESK1) [%] | %Inh (TGFBR1) [%] | %Inh (TGFBR2) [%] | %Inh (TIE1) [%] | %Inh (TIE2) [%] | %Inh (TLK1) [%] | %Inh (TLK2) [%] | %Inh (TNIK) [%] | %Inh (TNK1) [%] | %Inh (TNK2) [%]
1 | Cc1ccc(F)c(C(=O)Nc2cccc(-c3nn4ccccc4c3-c3ccnc(Nc4cccc(F)c4)n3)c2)c1F [GSK361061] | 28 | 43 | 21 | 55 | 27 | 8 | 0 | 29 | 88 | 43
2 | CN1CCN(Cc2cccc(-c3ccc4c(Nc5ccc(Oc6ccccc6)cc5)ccnc4c3)c2)CC1 [GW578342] | 2 | 0 | 0 | 10 | 0 | 78 | 0 | 98.8 | 70 | 7
3 | O=C(Nc1cccc(-c2nn3ccccc3c2-c2ccnc(Nc3cccc(F)c3)n2)c1)c1c(F)ccc(F)c1Cl [GSK357952] | 0 | 2 | 19 | 48 | 22 | 0 | 0 | 0 | 91.6 | 21
4 | CN(C)Cc1ccc(-c2ccc3c(Nc4ccc(Oc5ccccn5)cc4)ccnc3c2)o1 [GW567148] | 0 | 0 | 0 | 19 | 0 | 0 | 0 | 20 | 29 | 40
5 | CC(C)c1nc(-c2cccc(NS(=O)(=O)c3c(F)cccc3F)c2F)c(-c2ccnc(Nc3ccc(N4CCOCC4)nc3)n2)s1 [GSK2008607] | 100 | 86 | 77 | 91.2 | 99.1 | 22 | 0 | 63 | 100 | 99.6
6 | C[C@@H](Oc1cc(-n2cnc3cc(-c4ccnc(NCCS(C)(=O)=O)c4)ccc32)sc1C(N)=O)c1ccccc1Cl [GSK907232] | 28 | 5 | 0 | 78 | 56 | 0 | 0 | 36 | 17 | 33
7 | COc1ccc(Nc2nccc(N3CCC(NC(=O)Nc4cccc(OC)c4)C3)n2)cc1 (centres unmarked) [GSK1379742] | 36 | 0 | 9 | 0 | 0 | 0 | 0 | 0 | 0 | 12
8 | COc1ccc(Nc2nccc(NCCNC(=O)c3cc4ccccc4s3)n2)cc1 [GSK1379896] | 0 | 0 | 0 | 0 | 0 | 0 | 0 | 0 | 0 | 4
9 | CCn1c(-c2nonc2N)nc2c(C#CC(C)(C)O)nc(OC[C@H](N)c3ccccc3)cc21 [GSK943949] | 0 | 9 | 0 | 0 | 0 | 2 | 0 | 4 | 0 | 8
10 | CN1CCN(CCCNc2nccc(-c3c(-c4ccc(F)cc4)nn4cc(C(F)(F)F)ccc34)n2)CC1 [GW621581] | 10 | 72 | 44 | 16 | 9 | 2 | 0 | 24 | 0 | 0
11 | COc1cc(Nc2nccc(N3CCC(NC(=O)c4cc5ccccc5s4)C3)n2)cc(OC)c1OC (centres unmarked) [GSK1379760] | 9 | 0 | 0 | 35 | 0 | 8 | 18 | 0 | 0 | 15
12 | Cl.c1ccc(-c2ccc3c(Nc4ccc5[nH]ncc5c4)ccnc3c2)nc1 [GW440137] | 63 | 31 | 50 | 1 | 0 | 15 | 5 | 18 | 2 | 8
13 | O=C(O)C(F)(F)F.O=C(O)C(F)(F)F.O=c1[nH]ccc2nc(N[C@@H]3CCCNC3)nc(Nc3ccc(S(=O)(=O)N4CCOCC4)cc3)c12 [GSK2177277] | 0 | 32 | 0 | 66 | 0 | 94.3 | 98.2 | 99.5 | 73 | 26
14 | C[C@@H]1CC[C@@H](C(=O)Nc2ccccc2)CN1c1cc(-c2ccc3c(N)n[nH]c3c2)nc(N)n1 [GSK2286062] | 29 | 0 | 0 | 0 | 22 | 0 | 4 | 0 | 0 | 0
15 | O=C(Nc1cccc(-c2nn3ccccc3c2-c2ccnc(Nc3cccc(C(F)(F)F)c3)n2)c1)c1c(F)cccc1F [GSK292658] | 0 | 6 | 0 | 31 | 0 | 0 | 0 | 0 | 75 | 22
16 | CC(C)(C)c1ccc2nccc(Nc3cccc(O)c3)c2c1 [GW856795] | 0 | 42 | 88 | 0 | 2 | 12 | 0 | 0 | 19 | 0
17 | COc1cc(Nc2nccc(-c3c(-c4cccc(NC(=O)c5c(F)cccc5F)c4)nn4ccccc34)n2)cc(OC)c1OC [GSK323521] | 36 | 0 | 17 | 67 | 46 | 6 | 0 | 0 | 0 | 1
18 | Cn1cc(-c2[nH]c3cc(NC(=O)[C@H](N)C4CCCCC4)cc4c3c2C=NNC4=O)cn1 | 15 | 0 | 66 | 83 | 42 | 8 | 1 | 91.9 | 68 | 48
19 | CNC(=O)c1ccccc1Nc1nc(Nc2ccc(N3CCOCC3)cc2)ncc1Cl.Cl [GSK1576028] | 26 | 93 | 0 | 100 | 97.9 | 52 | 57 | 76 | 100 | 98.2
20 | CC(=O)N1CCN(c2ccc(Nc3nccc(-c4sc(C(C)C)nc4-c4cccc(NS(=O)(=O)c5cccc(Cl)c5)c4)n3)cn2)CC1 [GSK1660437] | 66 | 76 | 79 | 76 | 96.8 | 0 | 0 | 10 | 95.6 | 28
21 | COc1cccc(C(=O)Nc2cccc(Oc3ccc4nc(NC(=O)C5CC5)cn4n3)c2)c1 | 0 | 0 | 40 | 84 | 67 | 4 | 0 | 54 | 48 | 5
22 | Nc1ncc(-c2ccc3nccc(-c4ccncc4)c3c2)cc1S(=O)(=O)N1CCOCC1 [GSK1627798] | 2 | 0 | 5 | 3 | 0 | 0 | 0 | 0 | 0 | 11
23 | O=C(Nc1n[nH]c2cc(-c3ccoc3)ccc12)C1CC1 [SB-738481] | 0 | 0 | 0 | 0 | 5 | 7 | 0 | 42 | 0 | 0
24 | COc1ccc(-c2coc3ccc(-c4nnc(SCc5ccc(OC)c(C(F)(F)F)c5)o4)cc23)cc1 | 0 | 6 | 25 | 0 | 0 | 17 | 0 | 3 | 9 | 8
25 | Cl.c1ccc(-c2ccc3c(Nc4ccc5[nH]ccc5c4)ccnc3c2)nc1 [GW440138] | 23 | 53 | 4 | 0 | 0 | 1 | 0 | 58 | 24 | 4
26 | COc1ccc(CNC(=O)NC2CCN(c3ccnc(Nc4ccc(F)cc4)n3)CC2)cc1 [GSK1379788] | 2 | 18 | 0 | 0 | 0 | 0 | 0 | 0 | 9 | 2
27 | c1ccc(Oc2ccc(Nc3ccnc4cc(-c5ccc(CNCCN6CCOCC6)o5)ccc34)cc2)nc1 [GW567145] | 3 | 0 | 0 | 0 | 0 | 0 | 0 | 30 | 27 | 37
28 | O=C(NC1CCN(c2ccnc(Nc3ccc(F)cc3)n2)C1)c1cc2ccccc2s1 (centres unmarked) [GSK1379716] | 31 | 39 | 0 | 24 | 0 | 7 | 0 | 1 | 0 | 21
29 | Cl.Cl.NCC(NC(=O)c1cc(-c2ccccc2)c(-c2ccnc3[nH]ccc23)s1)c1ccccc1 (centres unmarked) [GSK1321561] | 16 | 0 | 0 | 13 | 0 | 54 | 0 | 86 | 0 | 7
